# Data: PubChem BioAssay AID602244 (Sanford-Burnham Center for Chemical Genomics, 2012)
# Out of some 360,000 compounds screened, about 1,300 (0.36%) were called active. Cut-off read from the data, not from the text of the source: active = inhibition above about 34% (passing the limit was not always enough); inactive = the rest. Many of the other results were omitted from the sample, so actives are more common in it than they were.
# Target: C-X-C chemokine receptor type 6 (Homo sapiens) (UniProt O00574)
# Sequence (O00574 whole entry, looked up): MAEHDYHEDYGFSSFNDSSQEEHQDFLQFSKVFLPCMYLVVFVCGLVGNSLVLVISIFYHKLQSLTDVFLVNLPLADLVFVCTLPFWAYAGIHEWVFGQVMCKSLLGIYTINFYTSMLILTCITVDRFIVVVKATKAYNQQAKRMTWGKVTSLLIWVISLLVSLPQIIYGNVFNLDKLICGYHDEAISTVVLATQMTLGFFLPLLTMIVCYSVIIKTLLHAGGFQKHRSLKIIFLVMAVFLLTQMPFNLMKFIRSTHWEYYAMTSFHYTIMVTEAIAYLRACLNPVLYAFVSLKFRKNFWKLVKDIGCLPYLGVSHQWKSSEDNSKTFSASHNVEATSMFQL
# Test: CXCR6 receptor inhibitors, primary screen, cell-based, beta-arrestin, luminescence, CHO-K1 PathHunter, 1536-well (AID 602244);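 note: antagonist mode with CXCL16 agonist at 10 nM final; 0% = 10 nM CXCL16 with DMSO and 100% = unstimulated wells without agonist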
# Settings: at 20 µM, hits give high values
row,SMILES,inhibition
1,OCC1OC(n2cnc3c(N4CCCC4)ncnc32)C(O)C1O (stereo unspecified),-4.2% (inactive)
2,O=[N+]([O-])c1c(NCCO)cc(Sc2nc3ccccc3s2)c2nonc12,94.3% (active)
3,CCCC1CCC(=NNC(=S)NCCc2ccccc2)CC1 (stereo unspecified),40% (active)
4,CC(C)CCNC(=O)c1cccnc1Sc1ccccc1,-0.4% (inactive)
5,COc1ccc(CCNC(=O)CSc2nc(-c3ccc(OC)c(OC)c3)ccc2C#N)cc1,7.6% (inactive)
6,O=C(O)c1ccc(NN=CC2=C(N3CCOCC3)/C(=C/c3ccccc3)CC2)cc1,-2.9% (inactive)
7,Cc1ccc(-c2nn(-c3ccc(F)cc3)cc2C(=O)NCC(c2cccs2)N2CCOCC2)cc1 (stereo unspecified),15.5% (inactive)
8,COCCC(=O)N1CCC(Oc2ccc(C(=O)NCc3ccon3)cc2)CC1,6.3% (inactive)
9,CCN1CCN(c2ccc(S(=O)(=O)N3CCCCC3)cc2NC(=O)c2cccc(NC(C)=O)c2)CC1,1.9% (inactive)
10,CC(C)c1ccc(S(=O)(=O)N2CCC3(CC2)OCCO3)cc1,-0.4% (inactive)
11,COc1ccc(C2/C=C\CN(S(=O)(=O)c3cccs3)CC(=O)N2Cc2ccc(F)cc2)cc1 (stereo unspecified),10.5% (inactive)
12,CCCCc1nc2cc(C(=O)N3CCCCC3CCO)ccc2o1 (stereo unspecified),4% (inactive)
13,COC(=O)/C=C\C(=O)Nc1cccc([N+](=O)[O-])c1,74.8% (active)
14,O=C1CC(c2cccc(F)c2)C2=C(CCCC2=O)N1 (stereo unspecified),-9.4% (inactive)
15,C/C(=N/NC(=O)CCc1ccccc1)c1ccco1,-3.6% (inactive)
16,CC(=O)Oc1ccc(Cn2c(C)c(C(=O)NCc3ccc(C#N)cc3)sc2=O)cc1,3.1% (inactive)
17,COc1ccc(S(=O)(=O)N(C)CC(=O)N2CCCC2)cc1Cl,-1.8% (inactive)
18,O=C(NCCCc1ccccc1)c1cc(COc2c(F)cccc2F)on1,7.9% (inactive)
19,COC(=O)c1cc(OC)c(OC)cc1NC(=O)C1CCCO1 (stereo unspecified),0.8% (inactive)
20,O=C(/C=C/Sc1ncn[nH]1)c1ccc(Cl)cc1,17.1% (inactive)
21,Cc1ccc(N=Cc2c(O)n(-c3nccs3)c(=O)c3ccccc23)c(C)c1,4.8% (inactive)
22,CC(=O)N1c2ccc(S(=O)(=O)N3CCCC(C(=O)Nc4cccc(F)c4)C3)cc2CC1C (stereo unspecified),-11.7% (inactive)
23,O=C(Cc1ccccc1)N1CCN(S(=O)(=O)c2ccc([N+](=O)[O-])cc2)CC1,-15.5% (inactive)

row,SMILES,inhibition
1,Cc1cc(C(=O)OCC(=O)Nc2ccccc2Cl)c(C)o1,-6.7% (inactive)
2,Cc1cc(OCCOc2cccc3cccnc23)c(C)cc1Cl,-1.8% (inactive)
3,N#Cc1c(NC(=O)c2ccc(N3CCOCC3)c([N+](=O)[O-])c2)sc2c1CCCC2,15.6% (inactive)
4,O=C(NCc1ccccc1)C1=C[C@@H](C2CCCCC2)C[C@@H](OCc2ccc(CO)cc2)O1,6.4% (inactive)
5,Cc1ccc(C23CC4CC(CC(C(=O)NCC(=O)O)(C4)C2)C3)cc1,1.5% (inactive)
6,CC(C)N=C1CCCC1C(=S)SSC(=S)C1CCCC1=NC(C)C (stereo unspecified),78.9% (active)
7,O=C(OCC(=O)N1CCc2ccccc21)C1CCCN1S(=O)(=O)c1ccc(Cl)cc1 (stereo unspecified),-11.4% (inactive)
8,CC(=O)Nc1cc(-c2ccc(N3CCN(C)CC3)cc2)cn2c(-c3cccc(C(=O)N(C)C)c3)cnc12,-6.6% (inactive)
9,CCCCCCCCCCOC(=O)Cn1c(COc2cccc(OC)c2)[n+](C)c2ccccc21,47.7% (active)
10,COC(=O)c1ccccc1N=NNc1ccc([N+](=O)[O-])cc1,-5.2% (inactive)
11,COC(=O)c1ccc(S(=O)(=O)N2CCC(c3nc4ccccc4o3)CC2)cc1,1.2% (inactive)
12,CN(CC(=O)Nc1ccc(F)cc1)CC(=O)Nc1ccc(Cl)c(S(=O)(=O)N2CCOCC2)c1,-1% (inactive)
13,CCCCN(CCCC)C(=O)CCS(=O)(=O)c1ccc2c(c1)n(C)c(=O)c(=O)n2C,-7.5% (inactive)
14,CCCCOc1ccc(C(=O)NCC(=O)OCC(=O)c2c(N)n(C)c(=O)n(C)c2=O)cc1,2.3% (inactive)
15,O=C1Nc2ccc(Br)cc2/C1=N/N=C/C1=C(N2CCOCC2)C(=C\c2ccccc2)/CC1,41.2% (active)
16,COc1cccc(NCCC(=O)c2cccc([N+](=O)[O-])c2)c1,2.4% (inactive)
17,O=S(=O)(NCc1ccccc1Br)c1ccccc1Br,4.3% (inactive)
18,Cc1ccc(N2C(=O)SC(N(CC(=O)O)c3ccc(C)cc3)C2=O)cc1 (stereo unspecified),4% (inactive)
19,COc1ccc(CNC(=O)[C@@H]2CC=C[C@@H]3CCN(C4CC4)C(=O)[C@@H]32)cc1,-0.1% (inactive)
20,Cc1ccc(-n2[nH]c(C)c(/C=N/N3C(=O)c4cccc5cccc(c45)C3=O)c2=O)cc1,48.5% (active)
21,O=C(COc1nsnc1N1CCOCC1)Nc1ccccc1Cl,-3.6% (inactive)
22,O=C(NCc1ccccc1)C1c2ccccc2OCC(=O)N1CCCN1CCOCC1 (stereo unspecified),3.7% (inactive)
23,CC1CCC(C(C)C)C(=O)/C1=C\c1ccc(NC(=O)CCC(=O)O)cc1 (stereo unspecified),1% (inactive)

row,SMILES,inhibition
1,COCCCNC(=S)NC(=O)c1ccc([N+](=O)[O-])cc1,75% (active)
2,O=C1CCC(=O)N1CCC(=O)N(C(=O)NC1CCCCC1)C1CCCCC1,0% (inactive)
3,Cc1cccc(NC(=O)Cn2cc(C(=O)c3ccco3)c3ccccc32)c1,4.5% (inactive)
4,O=C(CNc1ccccc1N1CCCC1=O)Nc1cc(Cl)ccc1-n1cncn1,-1% (inactive)
5,Cc1noc(C)c1CSCC(=O)N(CCC(C)C)c1c(N)n(Cc2ccccc2)c(=O)[nH]c1=O,2.5% (inactive)
6,CCOc1ccc(CN2CCC(n3nccc3NC(=O)C3CC3)CC2)cc1CO,3.8% (inactive)
7,CCCCc1nc2ccccc2c(NC(=O)CN2CCN(C)CC2)c1CCC,2.4% (inactive)
8,CC(=O)N1CCc2c(sc(NC(=O)CCS(=O)(=O)c3ccc(C)cc3)c2C(N)=O)C1,8.6% (inactive)
9,O=C(C1CC(=O)N(c2ccc(F)cc2)C1)N1CCN(c2ccccc2)CC1 (stereo unspecified),7% (inactive)
10,Cc1c(C(=O)NCCN(C)C)oc2ccc(S(=O)(=O)N3CCCC3)cc12,65.9% (active)
11,Cc1cc(/C=C2/SC(=O)N(CC(=O)OC(C)C)C2=O)c(C)n1C,1.9% (inactive)
12,COc1cc(C(C)=O)ccc1OC(=O)CN1C(=O)c2ccccc2C1=O,1.2% (inactive)
13,CCC(=O)Nc1c(S(=O)(=O)c2ccccc2)c2nc3ccccc3nc2n1Cc1ccccc1,-4.6% (inactive)
14,CN1CCC(N(C)S(=O)(=O)c2ccc(NC(=O)c3cccc(C#N)c3)cc2)CC1,-0.9% (inactive)
15,C/C(=N\NC(=S)NCc1ccccc1)C1CCCCC1,21.2% (inactive)
16,O=C(COc1cccc2c1CCNC2=O)NC1CCCCC1,-2.3% (inactive)
17,O=C(CCS(=O)(=O)c1ccccc1)Nc1nc2c(s1)CCCC2,-0.7% (inactive)
18,O=C(COC(=O)c1cccc(Br)c1)Nc1cccc2c1C(=O)c1ccccc1C2=O,-9.2% (inactive)
19,O=C(c1ccccc1)C(Cn1cncn1)C(Sc1ccccc1)c1ccccc1 (stereo unspecified),5.2% (inactive)
20,CC(=NNC(=S)N1CCCCCC1)c1ccccn1,19.5% (inactive)
21,O=C(Nc1ccc(S(=O)(=O)N2CCOCC2)cc1)C1CCN(S(=O)(=O)c2ccc(Cl)cc2)CC1,0.6% (inactive)
22,O=C(NN1CCOCC1)c1cccc(F)c1,0.7% (inactive)
23,COc1ccc(C[C@H]2CN3C(=NC[C@H]3C)N2CCNC(=O)CCC2CCCCC2)cc1,5.3% (inactive)

row,SMILES,inhibition
1,O=C1CCCN1C(=O)COc1ccc([N+](=O)[O-])cc1,-0.7% (inactive)
2,O=C(Nc1ccccc1Cl)/C(Cl)=C(\Cl)S(=O)c1ccccc1 (stereo unspecified),93.1% (active)
3,Cc1cccc(-n2c(O)c(C=Nc3ccccc3N)c(=O)[nH]c2=O)c1,108% (active)
4,CC(NC(=O)Cn1cc(C(F)(F)F)cc(Cl)c1=O)c1ccccc1 (stereo unspecified),-4.9% (inactive)
5,COc1ccc2c(c1)c(=Cc1ccc(N(C)C)cc1)c1cc(-c3ccccc3)[n+](C)n12,39.6% (active)
6,CC1CCN(S(=O)(=O)c2ccc3c(ccn3CC(=O)O)c2)CC1,7.6% (inactive)
7,Nc1nc2c(ncn2[C@@H]2O[C@H](CNCc3ccc(OCCCN4CCOCC4)cc3)[C@@H](O)[C@H]2O)c(=O)[nH]1,-4.2% (inactive)
8,CCO[C@H]1OC(C(=O)N2CCN(Cc3ccccc3)CC2)=C[C@@H](c2cn(C(C)=O)c3ccccc23)[C@@H]1CCCO,-0.6% (inactive)
9,O=C1NCC(c2ccccc2)(c2ccccc2)C(=O)N1,3.6% (inactive)
10,CC(=O)/C(=N\Nc1ccc(Cl)cc1Cl)Sc1cccc2cccnc12,46.4% (active)
11,Cc1cc(F)ccc1NC(=S)NCCc1ccccc1,-0.7% (inactive)
12,O=C(C1CC(=O)N(C2CCCC2)C1)N1CCN(c2cccc(C(F)(F)F)c2)CC1 (stereo unspecified),-1.4% (inactive)
13,O=C(Nc1ccccc1)c1nnsc1S(=O)(=O)c1ccc(Cl)cc1,96.4% (active)
14,CC1CN(CC(=O)NC(C)c2ccccc2)CC(C)O1 (stereo unspecified),4.8% (inactive)
15,COc1cc(NC(=O)Nc2ccc(C)cc2)cc([N+](=O)[O-])c1,2.8% (inactive)
16,COc1ccc(NC(=O)/C(Cl)=C(/Cl)S(=O)Cc2ccc(C)cc2)cn1 (stereo unspecified),94.9% (active)
17,CCCCc1ccc(S(=O)(=O)NC(=O)C2(C)CCN2C(=O)c2ccccc2)cc1 (stereo unspecified),7.2% (inactive)
18,Oc1ccc2ccccc2c1N=Nc1nccs1,65.1% (active)
19,CCCCNC(=S)N/N=C1\CCCCc2ccccc21,37.6% (active)
20,CCN(CC)Cc1csc2ccc(Br)cc12,5.6% (inactive)
21,COc1cccc(CNC(=O)C2CCN(S(=O)(=O)c3cccc4cccnc34)CC2)c1,-1.1% (inactive)
22,O=C(CSc1cccc2cccnc12)N/N=C/c1cccnc1,48.3% (active)
